Measurements published in PubChem BioAssay (NCI).
The panel holds about 83,000 compounds, 20% with a hit somewhere; the sample as a whole holds those more often.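 Plates (96-well) were seeded with cells, treated with compound at one concentration, and incubated for 48 hours before percent growth was determined.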 The source made the active and inactive calls. Rule for the calls: active = growth percent below 10; inactive = the rest.

How the values were obtained:
Assay in all cases: NCI-60 one-dose screen, 48 h (100 = growth as untreated, 0 = no growth, -100 = all killed)
Conditions in all cases: 10 µM unless noted
SR leukemia = test system: SR leukemia
RPMI-8226 leukemia = test system: RPMI-8226 leukemia
OVCAR-8 ovarian = test system: OVCAR-8 ovarian
OVCAR-5 ovarian = test system: OVCAR-5 ovarian
OVCAR-4 ovarian = test system: OVCAR-4 ovarian
SK-OV-3 ovarian = test system: SK-OV-3 ovarian
IGROV1 ovarian = test system: IGROV1 ovarian
OVCAR-3 ovarian = test system: OVCAR-3 ovarian
HS 578T breast = test system: HS 578T breast
NCI/ADR-RES ovarian = test system: NCI/ADR-RES ovarian
T-47D breast = test system: T-47D breast
BT-549 breast = test system: BT-549 breast
MDA-MB-435 melanoma = test system: MDA-MB-435 melanoma
SW-620 colon = test system: SW-620 colon
MCF7 breast = test system: MCF7 breast
HCT-116 colon = test system: HCT-116 colon
HCC-2998 colon = test system: HCC-2998 colon
KM12 colon = test system: KM12 colon

Measured: growth

O=C1c2ccccc2C2(c3ccc(O)cc3)c3ccccc3Oc3cccc1c32 (configuration not stated)
inactive: RPMI-8226 leukemia 17.8% | OVCAR-8 ovarian 66.8% | OVCAR-5 ovarian 30.7% | OVCAR-4 ovarian 86.9% | SK-OV-3 ovarian 25.7% | IGROV1 ovarian 59.9% | OVCAR-3 ovarian 11.2% | HS 578T breast 25.8% | NCI/ADR-RES ovarian 11.1% | T-47D breast 21.8% | BT-549 breast 55.1% | SW-620 colon 22.7% | MCF7 breast 23.1% | HCT-116 colon 14.1% | HCC-2998 colon 34.6% | KM12 colon 15%
active: SR leukemia 9.2% | MDA-MB-435 melanoma -3.86%

N#Cc1c(N)nc2c(nnn2-c2cccc(C(F)(F)F)c2)c1N
inactive: SR leukemia 83.1% | RPMI-8226 leukemia 82.4% | OVCAR-8 ovarian 89.3% | OVCAR-5 ovarian 102% | OVCAR-4 ovarian 87.5% | SK-OV-3 ovarian 84.9% | IGROV1 ovarian 81.1% | OVCAR-3 ovarian 97.9% | HS 578T breast 46.2% | NCI/ADR-RES ovarian 95.8% | T-47D breast 48.1% | BT-549 breast 101% | MDA-MB-435 melanoma 108% | SW-620 colon 95.4% | MCF7 breast 60.1% | HCT-116 colon 97.4% | HCC-2998 colon 102% | KM12 colon 86.8%

CC(C)CCC[C@@H](C)[C@H]1CCC2C3=CCC4C(=O)C=CC(=O)C4C3CC[C@@]21C (some centres not stated)
active: RPMI-8226 leukemia 8.72% | OVCAR-8 ovarian 0.168% | OVCAR-5 ovarian 7.74% | OVCAR-4 ovarian -9.33% | IGROV1 ovarian -63.2% | OVCAR-3 ovarian 2.72% | HS 578T breast 8.12% | NCI/ADR-RES ovarian 7.87% | T-47D breast -18.9% | BT-549 breast -1.63% | MDA-MB-435 melanoma 5.05% | SW-620 colon -10.1% | MCF7 breast 8.65% | HCT-116 colon -75.5% | KM12 colon 7.56%
inactive: SR leukemia 13.2% | SK-OV-3 ovarian 10.5% | HCC-2998 colon 12.4%

Cc1ccccc1NC(=O)CN(C)C
inactive: SR leukemia 104% | RPMI-8226 leukemia 111% | OVCAR-8 ovarian 108% | OVCAR-5 ovarian 95.8% | OVCAR-4 ovarian 118% | SK-OV-3 ovarian 101% | IGROV1 ovarian 96% | OVCAR-3 ovarian 113% | HS 578T breast 113% | NCI/ADR-RES ovarian 101% | T-47D breast 95.6% | BT-549 breast 106% | MDA-MB-435 melanoma 108% | SW-620 colon 108% | MCF7 breast 97.4% | HCT-116 colon 101% | HCC-2998 colon 116% | KM12 colon 107%

c1ccc2[nH]c(SSc3nc4ncncc4[nH]3)nc2c1
inactive: SR leukemia 32.8% | RPMI-8226 leukemia 14.6% | OVCAR-8 ovarian 23% | OVCAR-5 ovarian 44.6% | OVCAR-4 ovarian 33.9% | SK-OV-3 ovarian 24.1% | IGROV1 ovarian 43.5% | OVCAR-3 ovarian 22.9% | HS 578T breast 59.7% | NCI/ADR-RES ovarian 26.2% | T-47D breast 46.5% | BT-549 breast 46.7% | MDA-MB-435 melanoma 19.7% | SW-620 colon 36.3% | HCT-116 colon 20.8% | HCC-2998 colon 18.2% | KM12 colon 15.1%
active: MCF7 breast 9.76%

O=C(NCOC(O)C(Cl)(Cl)Cl)NCOC(O)C(Cl)(Cl)Cl (configuration not stated)
inactive: SR leukemia 109% | RPMI-8226 leukemia 105% | OVCAR-8 ovarian 104% | OVCAR-5 ovarian 89.7% | OVCAR-4 ovarian 108% | SK-OV-3 ovarian 90% | IGROV1 ovarian 99.1% | OVCAR-3 ovarian 116% | HS 578T breast 108% | NCI/ADR-RES ovarian 103% | T-47D breast 89.5% | BT-549 breast 101% | MDA-MB-435 melanoma 107% | SW-620 colon 108% | MCF7 breast 89.6% | HCT-116 colon 99.9% | HCC-2998 colon 118% | KM12 colon 109%

COc1cc(-c2ncn(/C=C\c3nnco3)n2)cc(C(F)(F)F)c1
inactive: RPMI-8226 leukemia 76.4% | OVCAR-8 ovarian 19.8% | OVCAR-5 ovarian 37.9% | OVCAR-4 ovarian 15.4% | SK-OV-3 ovarian 38.9% | IGROV1 ovarian 22.3% | HS 578T breast 19.3% | NCI/ADR-RES ovarian 27.1% | T-47D breast 28.9% | SW-620 colon 14.6% | KM12 colon 10.7%
active: SR leukemia 6.43% | OVCAR-3 ovarian -20.8% | BT-549 breast -13.8% | MDA-MB-435 melanoma 2.34% | MCF7 breast 8.23% | HCT-116 colon 3.16% | HCC-2998 colon 7.01%

COc1cc2c(cc1OC)-c1ccc3cc4c(cc3c1N(CCCn1ccnc1)C2)OCO4
active: SR leukemia 7.86% | RPMI-8226 leukemia 0.821% | T-47D breast -18.4%
inactive: OVCAR-8 ovarian 44.7% | OVCAR-5 ovarian 103% | OVCAR-4 ovarian 67.9% | SK-OV-3 ovarian 20.7% | IGROV1 ovarian 38.3% | OVCAR-3 ovarian 33.5% | HS 578T breast 91.5% | NCI/ADR-RES ovarian 94.4% | BT-549 breast 32.1% | MDA-MB-435 melanoma 61.1% | SW-620 colon 39.3% | MCF7 breast 14% | HCT-116 colon 20% | HCC-2998 colon 82.8% | KM12 colon 76.1%

CN(C)c1ccc2cc(-c3ccccc3F)c(N)nc2c1
inactive: RPMI-8226 leukemia 25.2% | OVCAR-8 ovarian 22.6% | OVCAR-5 ovarian 68.7% | OVCAR-4 ovarian 32.8% | SK-OV-3 ovarian 28.9% | IGROV1 ovarian 40.9% | HS 578T breast 28.9% | T-47D breast 27.1% | BT-549 breast 25.5% | SW-620 colon 30% | MCF7 breast 27% | HCT-116 colon 22.4% | HCC-2998 colon 54.3% | KM12 colon 26%
active: SR leukemia 6.09% | OVCAR-3 ovarian 3.93% | NCI/ADR-RES ovarian 1.98% | MDA-MB-435 melanoma -9.25%
